TIM10 inh = growth inhibitors of TIM10 yeast strain | actives 1.4% (n = 330,000) | inhibition, % at 10 µM | S. cerevisiae TIM10 strain growth, BacTiter-Glo luminescence, 24 h;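 active = inhibition of 40% or more at the single tested concentration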;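 note: wild-type TIM10 isogenic control strain grown at permissive 25 °C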
tim23-1 inh = inhibits growth of tim23-1 mutant yeast; S. cerevisiae tim23-1 growth, BacTiter-Glo luminescence, 24 h; actives 1.3% (n = 330,000); inhibition, % at 20 µM;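 active = growth inhibition of the mutant yeast at or above 50%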;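 note: temperature-sensitive mutant grown at 25 °C; plate controls were DMSO-treated mutant yeast for no effect and medium wells lacking yeast for full effect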
tim10-1 inh = tim10-1 yeast growth inhibition; AID 463190; S. cerevisiae tim10-1 ts strain growth, BacTiter-Glo, 24 h; inhibition, % at 20 µM; actives 2.2% (n = 330,000);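 active = inhibition of at least 40%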;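 note: mutant grown at 25 °C; 0% = DMSO wells with yeast and 100% = wells holding no yeast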
SKKanGAS inh = SKKanGAS growth inhibition; S. pyogenes SKKanGAS, kanamycin growth, BacTiter-Glo, 6 h; inhibition, % at 7.5 µM; actives 1.3% (n = 300,000);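 active = mean replicate score, as percent of positive control median, at least 50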;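 note: strain carries kanamycin resistance gene driven by streptokinase promoter and grows in 40 µg/ml kanamycin; loss of luminescence reflects streptokinase promoter inhibition or plain growth inhibition; 0% = median of DMSO wells and 100% = positive control at its reference dose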
PfHsp90 yeast 2 = inhibits growth of yeast expressing Plasmodium falciparum Hsp90 | inhibition, % at 9.4 µM | actives 0.32% (n = 310,000) | S. cerevisiae expressing PfHsp90, BacTiter-Glo ATP, 48 h; yeast lacking PDR1 and PDR3 efflux regulators;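 active = every replicate shows inhibition above about 80%, whatever the replicate mean, limit read from the data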;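 note: 0% = DMSO neutral controls and 100% = 20 µM radicicol positive controls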
tim10-1 conf = tim10-1 yeast growth inhibition, confirmed; shares compounds with tim10-1 inh; S. cerevisiae tim10-1 ts strain growth, BacTiter-Glo, 24 h; inhibition, % at 20 µM; actives 56% (n = 7,400); AID 463213;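 active = inhibition of yeast growth at or above a set limit in either of two repeat tests at 20 µM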;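 note: tim10-1 mutant grown at permissive 25 °C to find synthetic lethal compounds; 0% = DMSO yeast wells and 100% = medium wells without yeast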
Starred values were filed as active, the others as inactive; . = no result shown; ! = not confirmed by another sample. The list is not random: actives were taken first. Their share in the collection is about 4.4%.

SMILES	TIM10 inh	tim23-1 inh	tim10-1 inh	SKKanGAS inh	PfHsp90 yeast 2	tim10-1 conf
Nc1c(C(=O)NC2CCCC2)c2nc3ccccc3nc2n1CC1CCCO1 (centres undefined)	33.7	33.1	55.6*	12.5	-1.6	29.4
Fc1ccc2c(c1)nnn2C1CCN(Cc2nnnn2CCc2ccccc2)CC1	27.4	9.2	40.5*	-4.4	.	25.1
COCCNC(=O)CN1C(=O)C(C)N=C(c2ccccc2)c2cc(Cl)ccc21 (centres undefined)	12.3	33.6	41.0*	2.4	2.2	7.4
COc1ccc(-n2c(O)c(C(C)=NCc3ccc4c(c3)OCO4)c(=O)[nH]c2=O)cc1	7.7	-0.3	-12.6	-2.0	10.1	.
NCCc1ccccn1	2.3	6.2	4.7	-8.4	.	.
O=C1C2CCCC1C(N1CCCCC1)CC2 (centres undefined)	0.0	10.0	-1.3	-2.4	-4.7	.
c1ccc(Nc2ccc(Nc3ccccc3)cc2)cc1	15.4	22.2	30.6	.	3.0	.
CCCC/C(C)=C/[C@@H](NP(=O)(c1ccccc1)c1ccccc1)c1ccccc1	19.4	34.6	35.9	73.4*	2.3	.
O=C1CC(N2CC=C(c3ccccc3)CC2)C(=O)N1c1ccc(F)cc1 (centres undefined)	29.3	38.2	42.9*	1.4	-87.6	42.5*
O=C(c1ccc2c(c1)N(Cc1ccccc1)CCS2)N1CCC2(CC1)OCCO2	7.3	44.4	42.2*	3.8	14.4	20.9
CCOc1cc(CNCCc2c[nH]c3ccccc23)cc(Cl)c1OC	24.0	7.5	39.7	1.8	18.6	.
Cc1oc2ccc(OC(=O)N(C)C)cc2c1C(=O)OC(C)C	34.3	35.9	41.6*	-3.4	0.4	23.9
CCOC(=O)c1c(-n2c(C)cc(/C=C3\C(=O)NC(=O)N(C)C3=O)c2C)sc2c1CCCC2	32.0	39.4	32.0	24.0	-8.3	.
C[N+](C)(C)CCc1ccc(O)cc1	-0.5	-15.9	-10.5	-1.2	0.3	.
O=c1c2ccccc2[se]n1-c1ccccc1	16.3	5.0	55.2*	88.3*	5.1	89.6*
COC(=O)C1=C(c2cccc(OC)c2OC)C[C@@H]2CC[C@H]1N2C(=O)N1CCC(C)CC1	22.9	32.9	17.9	0.0	-22.1	.
COc1ccccc1OP(=O)(Nc1ccc(Br)cc1)Oc1ccccc1OC	13.5	15.2	8.2	1.8	-25.5	.
CCOC(=O)C1(CCc2ccccc2)CCN(Cc2cccc3cnccc23)CC1	-10.3	7.0	19.7	5.6	-15.5	.
O=C(COc1ccc2ccccc2c1)N1CCN(Cc2c[nH]c3ccccc23)CC1	31.3	11.9	50.0*	0.2	19.9	30.4
COC1C(O)C(C)OC(OC2CCC3(C)C(CCC4C3C(O)CC3(C)C(C5=CC(=O)OC5)CCC43O)C2)C1O (centres undefined)	.	.	.	.	0.2	.
O=C(CN1CCOCC1)Nc1ccc(Br)cc1C(=O)c1ccccc1	35.5	33.6	40.3*	-9.1	-18.3	16.5
Nc1c(C(=O)NCC2CCCO2)c2nc3ccccc3nc2n1Cc1ccco1 (centres undefined)	-0.2	14.0	0.3	5.6	-0.6	.
Brc1ccc(-[n+]2c(-c3ccccc3)cc(-c3ccccc3)cc2-c2ccccc2)cc1	34.9	36.3	36.6	1.1	21.7	.
Cc1nc2c(-c3ccc(F)cc3)c(C)nn2c(C)c1CCC(=O)N1CCC2(CC1)OCCO2	13.1	8.5	40.1*	-5.6	.	26.1
CC1N=C(c2ccccc2)c2cc(Br)ccc2NC1=O (centres undefined)	-2.8	-0.1	-15.9	-3.8	-3.5	.
SMILES	TIM10 inh	tim23-1 inh	tim10-1 inh	SKKanGAS inh	PfHsp90 yeast 2	tim10-1 conf
Cc1ccccc1-[n+]1c(-c2ccccc2)cc(-c2ccccc2)cc1-c1ccccc1	-12.1	-9.3	42.4*	-1.5	6.2	27.5
CC(C)CNC(=O)c1c(N)n(Cc2ccc3c(c2)OCO3)c2nc3ccccc3nc12	27.0	39.0	43.5*	22.6	19.2	24.9
CCN(CC)S(=O)(=O)c1cc(NC(=O)C(C)N2CC=C(c3ccccc3)CC2)ccc1C (centres undefined)	12.1	16.0	40.0*	22.8	23.2	2.4
c1cncc(C2Nc3cccc4cccc(c34)N2)c1	25.8	33.5	25.6	-0.5	-26.2	.
Cc1cc(/C=C2\C(=O)NC(=O)N(c3ccc(Cl)cc3)C2=O)c(C)n1-c1sc2c(c1C#N)CCCC2	15.2	31.2	41.1*	20.2	-2.6	13.9
CN(C)/C=C/C(=O)C(Cl)(Cl)Cl	12.1	-0.8	-7.0	-5.1	24.4	.
O[C@@H]1CCCN2CCc3c([nH]c4ccccc34)[C@H]12	.	.	.	98.2*	11.9	.
O=C(COC(=O)Cc1ccccc1)Nc1ccc(SC(F)F)cc1	4.7	26.7	43.5*	.	5.6	15.4
CCCC12CN3CC(CCC)(CN(C1)C3c1ccccn1)C2=O (centres undefined)	-5.1	-2.0	18.5	74.9*	.	.
Oc1ccc(C2NCc3ccccc3-n3cccc32)cc1Cl (centres undefined)	19.0	23.6	44.2*!	-0.6	-9.7	33.8*
Oc1cccc2cccnc12	.	.	.	94.0*	.	.
c1ccc2c(c1)Sc1ccccc1N2CC1CN2CCC1CC2 (centres undefined)	22.6	6.3	3.8	0.0	8.3	.
CSc1nc(C)c(Br)c(N2CC2)n1	.	.	.	.	-1.4	.
CCOP(=S)(OCC)N1CC1	.	.	.	.	-21.8	.
Cc1cc(N2CCCC2)ccc1C=C(C#N)C#N	0.8	3.0	4.1	-2.9	-19.6	.
Cc1cccc(-c2nc3ccc(C(=O)N4CCC5(CC4)OCCO5)cc3nc2-c2cccc(C)c2)c1	13.5	35.9	40.3*	15.2	-17.1	4.0
C=CC[N+]1(C)C2CCC1CC(O)C2 (centres undefined)	-0.7	7.4	-0.7	-1.4	3.2	.
Oc1ccc2c3c1O[C@H]1c4[nH]c5ccccc5c4C[C@@]4(O)[C@@H](C2)N(CC2CC2)CC[C@]314	5.8	-1.8	9.7	.	-2.9	.
COc1ccc(NP(=O)(Oc2ccccc2OC)Oc2ccccc2OC)cc1	9.0	32.8	40.6*	5.8	-13.1	14.5
CCOC(=O)C1(CCc2ccccc2)CCN(Cc2cccc3c2OCO3)CC1	-3.7	14.2	40.0*	8.2	-6.2	13.6
COCCNC(=O)c1c(NC(=O)c2ccc(Br)o2)n(Cc2ccccc2)c2nc3ccccc3nc12	16.4	17.5	30.8	61.3*	8.8	.
CN1C(=O)C(=Cc2ccccc2Oc2ccc(Cl)cc2)C(=O)N(C)C1=O	-4.9	29.3	-3.4	11.1	-19.4	.
CN(C)c1ccc(/C=C/[N+](=O)[O-])cc1	1.8	46.5	11.7	2.9	-23.1	.
C[C@]12CC[C@H](O)CC1=CCC1C2CC[C@@]2(C)C1C[C@@H]1CC(=O)O[C@@H]12 (some centres undefined)	18.9	13.0	17.6	.	16.3	.
